# According to paper PMC11062922 (Nature Chemical Biology, 2023):
# Like-named read-outs stand apart in the source and are kept apart here.
# What was measured:
# Set-up in all cases: species or system human, MV4-11 + K-562 + COLO205 + SK-N-BE2 + OVCAR-8
# ATM = conditions: read-out: apparent Kd, n = 1
# ATR = conditions: read-out: apparent Kd; compound concentrations: 100 nM and 1000 nM (sheet 'Samples'), CATDS: 8.9801947735964505E-2; n = 1
# DJA1 = test system: T1, DJA1; conditions: read-out: apparent Kd; compound concentrations: 100 nM and 1000 nM (sheet 'Samples'), CATDS: 8.0242865429316204E-2; n = 1
# T1 construct: gene DNAJA1
# MTOR = conditions: read-out: apparent Kd, n = 1
# NLK = conditions: read-out: apparent Kd, compound concentrations: 100 nM and 1000 nM (sheet 'Samples'), n = 1
# PIK3C2A = conditions: read-out: apparent Kd; compound concentrations: 100 nM and 1000 nM (sheet 'Samples'), CATDS: 6.5272193721358701E-2; n = 1
# PIK3CA = conditions: read-out: apparent Kd, n = 1
# PRKAG2 = conditions: read-out: apparent Kd, n = 1
# PTK6 = conditions: read-out: apparent Kd; compound concentrations: 100 nM and 1000 nM (sheet 'Samples'), CATDS: 7.5402432247591605E-2; n = 1
# RAB14 = conditions: read-out: apparent Kd; compound concentrations: 100 nM and 1000 nM (sheet 'Samples'), CATDS: 6.8441155991484606E-2; n = 1
# STK16 = conditions: read-out: apparent Kd; compound concentrations: 100 nM and 1000 nM (sheet 'Samples'), CATDS: 0.118413696953623; n = 1
# AKT3 = conditions: read-out: apparent Kd, n = 1
# CDK16 = conditions: read-out: apparent Kd, compound concentrations: 100 nM and 1000 nM (sheet 'Samples'), n = 1
# CDK2 = conditions: read-out: apparent Kd, compound concentrations: 100 nM and 1000 nM (sheet 'Samples'), n = 1
# CDK5 = conditions: read-out: apparent Kd; compound concentrations: 100 nM and 1000 nM (sheet 'Samples'), CATDS: 0.117408744054376; n = 1
# CDK6 = conditions: read-out: apparent Kd; compound concentrations: 100 nM and 1000 nM (sheet 'Samples'), CATDS: 8.47728191524936E-2; n = 1
# CSNK2A1;CSNK2A3 = conditions: read-out: apparent Kd, compound concentrations: 100 nM and 1000 nM (sheet 'Samples'), n = 1
# CSNK2A2 = conditions: read-out: apparent Kd, compound concentrations: 100 nM and 1000 nM (sheet 'Samples'), n = 1
# FLT3 = conditions: read-out: apparent Kd; compound concentrations: 100 nM and 1000 nM (sheet 'Samples'), CATDS: 0.40008712572593402; n = 1
# MYLK3 = conditions: read-out: apparent Kd, n = 1
# FLT4 = conditions: read-out: apparent Kd; compound concentrations: 100 nM and 1000 nM (sheet 'Samples'), CATDS: 0.25804604622039201; n = 1
# TTN = conditions: read-out: apparent Kd; compound concentrations: 100 nM and 1000 nM (sheet 'Samples'), CATDS: 0.28618499292255201; n = 1
# GAK = conditions: read-out: apparent Kd, n = 1
# MAPK10 = conditions: read-out: apparent Kd, n = 1
# PLK4 = conditions: read-out: apparent Kd; compound concentrations:100 nM and 1000 nM (sheet 'Samples'); n = 1
# PRKACG = conditions: read-out: apparent Kd; compound concentrations:100 nM and 1000 nM (sheet 'Samples'); n = 1
# PRKAG1 = conditions: read-out: apparent Kd; compound concentrations:100 nM and 1000 nM (sheet 'Samples'); n = 1
# SIK2 = conditions: read-out: apparent Kd; compound concentrations:100 nM and 1000 nM (sheet 'Samples'); n = 1
# TNIK = conditions: read-out: apparent Kd; compound concentrations:100 nM and 1000 nM (sheet 'Samples'); n = 1
# MAPK14 = conditions: read-out: apparent Kd; compound concentrations: 100 nM and 1000 nM (sheet 'Samples'), CATDS: 0.26404764630767302; n = 1
# MAPK9 = conditions: read-out: apparent Kd; compound concentrations: 100 nM and 1000 nM (sheet 'Samples'), CATDS: 0.111534825966063; n = 1
# PRKCQ = conditions: read-out: apparent Kd; compound concentrations: 100 nM and 1000 nM (sheet 'Samples'), CATDS: 0.10805556024324001; n = 1
# PRKCZ = conditions: read-out: apparent Kd; compound concentrations: 100 nM and 1000 nM (sheet 'Samples'), CATDS: 0.11125426430481999; n = 1
# CDC7 = conditions: read-out: apparent Kd; compound concentrations: 100 nM and 1000 nM (sheet 'Samples'), CATDS: 6.3073958864856297E-2; n = 1
# CDKL5 = conditions: read-out: apparent Kd; compound concentrations: 100 nM and 1000 nM (sheet 'Samples'), CATDS: 6.5208173112241197E-2; n = 1
# CLK2 = conditions: read-out: apparent Kd; compound concentrations: 100 nM and 1000 nM (sheet 'Samples'), CATDS: 8.0907286547203805E-2; n = 1
# CLK4 = conditions: read-out: apparent Kd; compound concentrations: 100 nM and 1000 nM (sheet 'Samples'), CATDS: 8.1638299421732605E-2; n = 1
# GSK3A = conditions: read-out: apparent Kd, compound concentrations: 100 nM and 1000 nM (sheet 'Samples'), n = 1
# GSK3B = conditions: read-out: apparent Kd; compound concentrations: 100 nM and 1000 nM (sheet 'Samples'), CATDS: 7.1527025569737807E-2; n = 1
# ICK = conditions: read-out: apparent Kd; compound concentrations: 100 nM and 1000 nM (sheet 'Samples'), CATDS: 7.9134779366863195E-2; n = 1
# EPHB4 = conditions: read-out: apparent Kd; compound concentrations:100 nM and 1000 nM (sheet 'Samples'); n = 1
# ERCC2 = conditions: read-out: apparent Kd; compound concentrations:100 nM and 1000 nM (sheet 'Samples'); n = 1
# FER = conditions: read-out: apparent Kd; compound concentrations:100 nM and 1000 nM (sheet 'Samples'); n = 1
# PTK2B = conditions: read-out: apparent Kd; compound concentrations:100 nM and 1000 nM (sheet 'Samples'); n = 1
# TNK1 = conditions: read-out: apparent Kd; compound concentrations:100 nM and 1000 nM (sheet 'Samples'); n = 1
# TNK2 = conditions: read-out: apparent Kd; compound concentrations:100 nM and 1000 nM (sheet 'Samples'); n = 1
# MTHFD1 = conditions: read-out: apparent Kd; compound concentrations: 100 nM and 1000 nM (sheet 'Samples'), CATDS: 0.40947747984703597; n = 1
# RIPK2 = conditions: read-out: apparent Kd; compound concentrations: 100 nM and 1000 nM (sheet 'Samples'), CATDS: 0.226668000101196; n = 1
# [1] = compound concentrations:100 nM and 1000 nM (sheet 'Samples')
smiles,measurement,setting,value
Fc1ccc(-c2ncn(CCCN3CCOCC3)c2-c2ccccn2)cc1 [SB-211742],potency estimated from few doses,"ATM; compound concentrations: 100 nM and 1000 nM (sheet 'Samples'), CATDS: 0.213303269988698",181 nM
same,potency estimated from few doses,ATR,854 nM
same,potency estimated from few doses,DJA1,1130 nM
same,potency estimated from few doses,"MTOR; compound concentrations: 100 nM and 1000 nM (sheet 'Samples'), CATDS: 0.10171258605148099",648 nM
same,potency estimated from few doses,NLK; CATDS: 7.3825275535159302E-2,1420 nM
same,potency estimated from few doses,PIK3C2A,2110 nM
same,potency estimated from few doses,"PIK3CA; compound concentrations: 100 nM and 1000 nM (sheet 'Samples'), CATDS: 0.22105458504596001",172 nM
same,potency estimated from few doses,"PRKAG2; compound concentrations: 100 nM and 1000 nM (sheet 'Samples'), CATDS: 7.5904360676084706E-2",1310 nM
same,potency estimated from few doses,PTK6,1330 nM
same,potency estimated from few doses,RAB14,1790 nM
same,potency estimated from few doses,STK16,479 nM
NS(=O)(=O)c1ccc(Nc2cc(-c3ccc(O)c(F)c3)n[nH]2)cc1 [GW831091X],potency estimated from few doses,"AKT3; compound concentrations: 100 nM and 1000 nM (sheet 'Samples'), CATDS: 8.6052459279118296E-2",1690 nM
same,potency estimated from few doses,CDK16; CATDS: 8.8636413805305694E-2,1550 nM
same,potency estimated from few doses,CDK2; CATDS: 0.14540297909740599,491 nM
same,potency estimated from few doses,CDK5,759 nM
same,potency estimated from few doses,CDK6,1770 nM
same,potency estimated from few doses,CSNK2A1;CSNK2A3; CATDS: 0.11670425999811999,770 nM
same,potency estimated from few doses,CSNK2A2; CATDS: 0.126102528289014,652 nM
same,potency estimated from few doses,FLT3,99.2 nM
same,potency estimated from few doses,"MYLK3; compound concentrations: 100 nM and 1000 nM (sheet 'Samples'), CATDS: 8.3976923453049093E-2",1830 nM
CCN(CC)S(=O)(=O)c1ccc(OC)c(Nc2ncc(-c3ccccc3)o2)c1 [GW572401X],potency estimated from few doses,"ATM; compound concentrations: 100 nM and 1000 nM (sheet 'Samples'), CATDS: 0.38559803360956002",233 nM
same,potency estimated from few doses,FLT4,495 nM
same,potency estimated from few doses,"MYLK3; compound concentrations: 100 nM and 1000 nM (sheet 'Samples'), CATDS: 0.16564230425287901",1940 nM
same,potency estimated from few doses,TTN,399 nM
COc1ccc2[nH]c3c4[nH]c5ccc(OC)cc5c4c4c(c3c2c1)C(=O)NC4=O [GW296115X],potency estimated from few doses,ATM; [1],204 nM
same,potency estimated from few doses,GAK; [1],543 nM
same,potency estimated from few doses,MAPK10; [1],1050 nM
same,potency estimated from few doses,MTOR; [1],741 nM
same,potency estimated from few doses,MYLK3; [1],834 nM
same,potency estimated from few doses,PIK3CA; [1],254 nM
same,potency estimated from few doses,PLK4,581 nM
same,potency estimated from few doses,PRKACG,655 nM
same,potency estimated from few doses,PRKAG1,1550 nM
same,potency estimated from few doses,PRKAG2; [1],1670 nM
same,potency estimated from few doses,SIK2,923 nM
same,potency estimated from few doses,TNIK,1700 nM
O=c1c(Oc2ccc(F)cc2F)cc2cnc(NC3CCOCC3)nc2n1C1CC1 [RO4399247-000],potency estimated from few doses,"AKT3; compound concentrations: 100 nM and 1000 nM (sheet 'Samples'), CATDS: 0.120130462725208",1390 nM
same,potency estimated from few doses,"MAPK10; compound concentrations: 100 nM and 1000 nM (sheet 'Samples'), CATDS: 0.16061628875685399",690 nM
same,potency estimated from few doses,MAPK14,279 nM
same,potency estimated from few doses,MAPK9,1740 nM
same,potency estimated from few doses,NLK; CATDS: 0.289538211789438,242 nM
same,potency estimated from few doses,PRKCQ,1930 nM
same,potency estimated from few doses,PRKCZ,1750 nM
NS(=O)(=O)c1ccc(N/N=C2\C(=O)Nc3ccc(C(=O)NCCCn4ccnc4)cc32)cc1 [GW290597X],potency estimated from few doses,"ATM; compound concentrations: 100 nM and 1000 nM (sheet 'Samples'), CATDS: 0.20887249405767599",232 nM
same,potency estimated from few doses,CDC7,2220 nM
same,potency estimated from few doses,CDK16; CATDS: 0.118346075913056,550 nM
same,potency estimated from few doses,CDK2; CATDS: 0.141708067448752,409 nM
same,potency estimated from few doses,CDKL5,2010 nM
same,potency estimated from few doses,CLK2,1150 nM
same,potency estimated from few doses,CLK4,1130 nM
same,potency estimated from few doses,CSNK2A1;CSNK2A3; CATDS: 6.6778954653333403E-2,1870 nM
same,potency estimated from few doses,CSNK2A2; CATDS: 7.8455201722788401E-2,1240 nM
same,potency estimated from few doses,GSK3A; CATDS: 7.3699312386452706E-2,1440 nM
same,potency estimated from few doses,GSK3B,1550 nM
same,potency estimated from few doses,ICK,1210 nM
O=C(Nc1c(F)cccc1F)c1cc(C(=O)c2ccccc2F)c[nH]1 [GSK1326180A],potency estimated from few doses,AKT3; [1],1080 nM
same,potency estimated from few doses,EPHB4,1310 nM
same,potency estimated from few doses,ERCC2,984 nM
same,potency estimated from few doses,FER,920 nM
same,potency estimated from few doses,PTK2B,1070 nM
same,potency estimated from few doses,TNK1,870 nM
same,potency estimated from few doses,TNK2,898 nM
Cn1cc(C2=C(c3cn(C)c4cc(C(N)=O)ccc34)C(=O)NC2=O)c2ccccc21 [RO0319317-000],potency estimated from few doses,"ATM; compound concentrations: 100 nM and 1000 nM (sheet 'Samples'), CATDS: 0.45876429377403",142 nM
same,potency estimated from few doses,GSK3A; CATDS: 0.228409862678119,860 nM
same,potency estimated from few doses,MTHFD1,175 nM
COc1cc(Nc2ccnc3ccc(Br)cc23)cc(OC)c1OC [CA93.0],potency estimated from few doses,"ATM; compound concentrations: 100 nM and 1000 nM (sheet 'Samples'), CATDS: 0.26072592490086599",205 nM
same,potency estimated from few doses,"GAK; compound concentrations: 100 nM and 1000 nM (sheet 'Samples'), CATDS: 0.73237388981335505",22.7 nM
same,potency estimated from few doses,NLK; CATDS: 0.15655838953280801,1500 nM
same,potency estimated from few doses,RIPK2,311 nM
Cc1cnc(N)c(/C=C/c2cncc(C(=O)NCCc3ccc(Cl)cc3Cl)c2)c1.Cl [GSK190937A],potency estimated from few doses,"ATM; compound concentrations: 100 nM and 1000 nM (sheet 'Samples'), CATDS: 1",186 nM
